Results as given in the supplement of paper PMC7156485.
Structures can show the parent of a compound that is named as a salt. ± gives the standard deviation of the averaged measurements.

Tests used:
Details in all cases: concentration: 10 µM; 24 h
HCC1569 [1] = test: cell number relative to DMSO (% of DMSO); higher = more cells (less growth inhibition / toxicity)
Procedure, shortened: (§1)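 After 24 h at 37 °C with compounds at 10 µM, in triplicate, HCC1569 and TDF cells were fixed with 3.7% formaldehyde. Immunostaining used a rabbit anti-H1.0 antibody and an AlexaFluor 647 secondary, with DAPI, and six fields per well were imaged at ×10. H1.0 nuclear intensity or cell number is presented as percent of the plate control, from the median of replicates, with HCC1569 values smoothed for positional effects.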

TDF [2] = test: as above
Procedure, shortened: as §1

TDF [3] = test: H1.0 immunofluorescence intensity relative to DMSO (% of DMSO); higher = stronger H1.0 induction, active = 120 or more
Procedure, shortened: as §1

HCC1569 [4] = test: H1.0 immunofluorescence intensity relative to DMSO (% of DMSO); higher = stronger H1.0 induction, active = 140 or more
Procedure, shortened: as §1
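Throughout, for H1.0 immunofluorescence intensity relative to DMSO: TDF is a line of transformed human dermal fibroblasts of mesenchymal origin.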
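Throughout, for cell number relative to DMSO: TDF denotes transformed human dermal fibroblasts of mesenchymal origin.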

Row | Compound | cell number (HCC1569 [1]) | cell number (TDF [2]) | H1.0 immunofluorescence intensity (TDF [3]) | H1.0 immunofluorescence intensity (HCC1569 [4])
1 | C[N+](C)(C)CCCCCCCCCC[N+](C)(C)C [Decamethonium] | 105 | 118 | 91 (inactive) | 102 (inactive)
2 | CC1(C)CCCC(C)(C)N1[O] | 99.1 | 96.8 | 100 (inactive) | 99.1 (inactive)
3 | CC12CCC(O)CC1CCC1C2CCC2(C)C(C3=CC(=O)OC3)C(O)CC12O (stereo unspecified) [Gitoxigenin] | 104 | 73.1 | 103 (inactive) | 81.4 (inactive)
4 | CC(C)(C)c1cc(C=C(C#N)C#N)cc(Br)c1O | 99.2 | 99.1 | 110 (inactive) | 99.8 (inactive)
5 | CCC1(O)C(=O)OCc2c1cc1n(c2=O)Cc2cc3ccccc3nc2-1 [(S)-(+)-Camptothecin] | 54.2 | 26.9 | 126 (active) | 114 (inactive)
6 | N#CC(C#N)=Cc1ccc(O)c(O)c1 [Tyrphostin 23] | 92.8 | 93.1 | 94.4 (inactive) | 102 (inactive)
7 | C[N+](C)(C)CC#CCOC(=O)Nc1cccc(Cl)c1.[Cl-] | 103 | 99.2 | 94.4 (inactive) | 87.7 (inactive)
8 | COc1ccc(O)c(C(C)(C)C)c1 | 106 | 107 | 94.5 (inactive) | 91.3 (inactive)
9 | COc1ccc(C(=O)N2CCCC2=O)cc1 [Aniracetam] | 100.1 ± 0.23 | 97.8 ± 14 | 92.7 (inactive) | 95 (inactive)
10 | CCN(CC)C(=O)NC1CC2c3cccc4[nH]cc(c34)CC2N(C)C1 (stereo not drawn) [R(+)-Terguride] | 101 | 110 | 91.9 (inactive) | 99.5 (inactive)
11 | COc1cc2c(cc1O)CC1c3c(cc(O)c(OC)c3-2)CCN1C (stereo unspecified) [Boldine] | 103 | 103 | 105 (inactive) | 99.9 (inactive)
12 | CC(O)(CS(=O)(=O)c1ccc(F)cc1)C(=O)Nc1ccc(C#N)c(C(F)(F)F)c1 (stereo unspecified) [Bicalutamide] | 99.1 | 104 | 94.6 (inactive) | 98.8 (inactive)
13 | CCCCC(C#N)(Cn1cncn1)c1ccc(Cl)cc1 (stereo unspecified) [Myclobutanil] | 104 | 92.6 | 102 (inactive) | 102 (inactive)
14 | NCCc1c[nH]c2ccc(C(N)=O)cc12.O=C(O)C=CC(=O)O [5-Carboxamidotryptamine maleate] | 100 | 103 | 91.3 (inactive) | 87.6 (inactive)
15 | Cl.O=C(N[C@H]1CN2CCC1CC2)c1c[nH]c2ccsc2c1=O | 106 | 94.7 | 98.3 (inactive) | 107 (inactive)
16 | COc1ccc2[nH]cc(CCN)c2c1.Cl [O-Methylserotonin hydrochloride] | 96.9 | 97.6 | 89.1 (inactive) | 106 (inactive)
17 | COc1ccc(C(CN(C)C)C2(O)CCCCC2)cc1 (stereo unspecified) [Venlafaxine] | 102 | 107 | 106 (inactive) | 110 (inactive)
18 | CCCC[N+]1(C)C2CC(OC(=O)C(CO)c3ccccc3)CC1C1OC12.[Br-] (stereo unspecified) [Scopolamine N-butylbromide] | 99.1 | 111 | 93.6 (inactive) | 88.1 (inactive)
19 | C=C1C(C)C2C(Cc3ccccc3)NC(=O)C23OC(=O)C=CC(O)CCCC(C)CC=CC3C1O (stereo unspecified) [Cytochalasin B] | 95.1 | 63.7 | 125 (active) | 110 (inactive)
20 | CC(C)Oc1cccnc1N(C)C1CCN(Cc2ccc(I)cc2)CC1 [RBI-257 maleate] | 100 | 98.1 | 94.8 (inactive) | 102 (inactive)
21 | NC(Cn1cc(I)c(=O)[nH]c1=O)C(=O)O (stereo unspecified) [S-5-Iodowillardiine] | 107 | 107 | 91.2 (inactive) | 111 (inactive)
22 | Oc1ccc2c3c1OC1C(O)CCC4(O)C(C2)N(CC2CCC2)CCC314 (stereo unspecified) [Nalbuphine] | 105 | 105 | 89.2 (inactive) | 104 (inactive)
23 | Cl.NNC(N)=O [Semicarbazide hydrochloride] | 102 | 111 | 89 (inactive) | 108 (inactive)
24 | CC(N)Cc1c[nH]c2ccc(OCc3cccs3)cc12.Cl (stereo unspecified) | 102 | 115 | 87.9 (inactive) | 92.8 (inactive)
25 | CCC1(c2ccc(N)cc2)CCC(=O)NC1=O (racemic) [DL-Aminoglutethimide] | 109 | 102 | 93.1 (inactive) | 109 (inactive)
26 | CN1C(=O)C23CC4=CC=CC(O)C4N2C(=O)C1(CO)SS3 (stereo unspecified) [Gliotoxin] | 0.969 | 0.3 | – | –

Row | Compound | cell number (HCC1569 [1]) | cell number (TDF [2]) | H1.0 immunofluorescence intensity (TDF [3]) | H1.0 immunofluorescence intensity (HCC1569 [4])
27 | CC1OC(C[N+](C)(C)C)CC1O.[Cl-] (single isomer, unassigned; (+)) [(+)-Muscarine chloride] | 106 | 116 | 93 (inactive) | 83.8 (inactive)
28 | CC(C)(C)c1o[nH]c(=O)c1CC(N)C(=O)O (stereo unspecified) | 98.3 | 104 | 90 (inactive) | 95 (inactive)
29 | Br.CCCN(CCC)CCc1ccc(O)c(O)c1 [Dipropyldopamine hydrobromide] | 97.9 | 104 | 90.8 (inactive) | 100 (inactive)
30 | C=CCN1CCC23c4c5ccc(O)c4OC2C(=NNC(=O)c2ccccc2)CCC3(O)C1C5 (stereo unspecified) [Naloxone benzoylhydrazone] | 99.7 | 118 | 101 (inactive) | 93.3 (inactive)
31 | CC(C)(C)c1cc(C=C(C#N)C#N)cc(C(C)(C)C)c1O [Tyrphostin A9] | 54.6 | 47 | 117 (inactive) | 87.7 (inactive)
32 | CC(=O)OCC12CCC(C)=CC1OC1C(O)C(OC(C)=O)C2(C)C12CO2 (stereo unspecified) [Diacetoxyscirpenol] | 56.8 | 13.6 | 128 (active) | 95.6 (inactive)
33 | CCCCCCCCCCCCCC(=O)OC1C(C)C2(O)C(C=C(CO)CC3(O)C(=O)C(C)=CC32)C2C(C)(C)C12OC(C)=O (stereo not drawn) [4alpha-Phorbol-12-myristate-13-acetate] | 98.4 | 111 | 95.6 (inactive) | 108 (inactive)
34 | Cl.OC1CCCCC1N1CCC(c2ccccc2)CC1 (stereo unspecified) [Vesamicol hydrochloride] | 99 | 104 | 94.2 (inactive) | 106 (inactive)
35 | COc1cc2c(c3oc4cccc(O)c4c(=O)c13)C1C=COC1O2 (stereo unspecified) [Sterigmatocystin] | 80.2 | 75.6 | 96.5 (inactive) | 92.2 (inactive)
36 | CN1CC(C(=O)NC2(C)OC3(O)C4CCCN4C(=O)C(Cc4ccccc4)N3C2=O)CC2c3cccc4[nH]cc(c34)CC21.CS(=O)(=O)O (stereo unspecified) [Dihydroergotamine mesylate] | 98.8 | 102 | 92.6 (inactive) | 105 (inactive)
37 | CC(C)CC1C(=O)N2CCCC2C2(O)OC(NC(=O)C3C=C4c5cccc6[nH]c(Br)c(c56)CC4N(C)C3)(C(C)C)C(=O)N12.CS(=O)(=O)O (single isomer, unassigned; (+)) [(+)-Bromocriptine methanesulfonate] | 91.1 | 103 | 96.3 (inactive) | 108 (inactive)
38 | CCCN1CCOC2c3cc(O)ccc3OCC21.Cl (racemic) | 104 | 91 | 88.1 (inactive) | 96.5 (inactive)
39 | CCCN1CCCC2Cc3[nH]ncc3CC21 (racemic) | 99.6 | 96.7 | 100 (inactive) | 106 (inactive)
40 | COc1ccc(OC)c(C(O)C(C)N)c1.Cl (stereo unspecified) [Methoxamine hydrochloride] | 101 | 106 | 95.2 (inactive) | 94.3 (inactive)
41 | Br.COC(=O)C1=CCCN(C)C1 | 102 | 112 | 89.8 (inactive) | 82.8 (inactive)
42 | Ic1ccccc1CNC1C2CCN(CC2)C1C(c1ccccc1)c1ccccc1.O=C(O)C(=O)O [L-703,606 oxalate] | 85.3 | 91.8 | 114 (inactive) | 128 (inactive)
43 | CCCCCC=CCC(C=CC=CCC=CCCCC(=O)O)OO (stereo unspecified) | 102 | 101 | 102 (inactive) | 99.8 (inactive)
44 | CN(C)CCc1ccc(O)cc1.CN(C)CCc1ccc(O)cc1.O=S(=O)(O)O [Hordenine sulfate] | 99.3 | 99.9 | 104 (inactive) | 99.9 (inactive)
45 | CCCC[N+]1(C)C2CC(OC(=O)C(CO)c3ccccc3)CC1C1OC12 (stereo unspecified) [Scopolamine N-butyl] | 103 | 111 | 91.4 (inactive) | 100 (inactive)
46 | C=CCN1CC(C)N(C(c2ccc(C(=O)N(CC)CC)cc2)c2cccc(OC)c2)CC1C (stereo unspecified) | 102 | 102 | 96.5 (inactive) | 87.8 (inactive)
47 | CCCN(CCC)C1CCc2ccc(O)cc2C1 (racemic) | 102 | 111 | 88.7 (inactive) | 95.4 (inactive)
48 | CS(=O)CCCCN=C=S (stereo unspecified) [1-isothiocyanato-4-(methylsulfinyl)butane] | 99.7 | 94.9 | 93.7 (inactive) | 89.6 (inactive)
49 | CC(C)C1CNC(C(=O)O)C1CC(=O)O (stereo unspecified) [Dihydrokainic acid] | 102 | 116 | 89.2 (inactive) | 88.7 (inactive)
50 | CC1=C(O)C(=O)C2OC2C1=O (single isomer, unassigned; (-)) | 80 | 98.1 | 96.7 (inactive) | 117 (inactive)
51 | CC(C)C1(NC(=O)C2CC3c4cccc5[nH]cc(c45)CC3N(C)C2)OC2(O)C3CCCN3C(=O)C(Cc3ccccc3)N2C1=O (stereo unspecified) [Dihydroergocristine] | 104 | 100 | 90.4 (inactive) | 117 (inactive)
52 | CC1C=CC=CCCC=CC=CC=CC=CC(OC2OC(C)C(O)C(N)C2O)CC2OC(O)(CC(O)C(O)CCC(O)CC(O)CC(O)CC(=O)OC(C)C(C)C1O)CC(O)C2C(=O)O (stereo unspecified) [Nystatin] | 101 | 105 | 103 (inactive) | 104 (inactive)
